# Test results as given in PubChem BioAssay (Tox21).
# Results filed as inconclusive are left out. A number with no mark means an inactive call. Unless noted, the call rests on the fitted dose curve. Non-standard residues stand in square brackets, D forms with d. Residues, ends and D or L forms follow the SMILES beside them. *: point of attachment. Sta = CC(C)C[C@H](N)[C@@H](O)CC(=O)O; Isovaleryl = CC(C)CC(=O)*
# Test system: thyroid hormone receptor (rat, GH3 cells)
# Experiment: qHTS assay to identify small molecule agonists of the thyroid receptor (TR) signaling pathway (AID 743066)
# Conditions: GH3.TRE-Luc cells, TR agonist luciferase, 24 h; series mostly up to 83.9 µM; activation: at the top concentration
# On the % scale 0 is the no-effect control and ±100 the full control effect.
row,Compound,activation
1,CCC(C)(C)C,0.825% [at 95.2 µM]
2,CC(C)(O)c1ccc(C(C)(C)O)cc1,2.92%
3,O=C(O)Cc1c(Cl)ccc(Cl)c1Cl,-0.906%
4,C[Si](C)(C)O[Si](O)(O)O,0.318%
5,CC/C=C\CCCCCCCCCCOC(C)=O,-0.866%
6,CCO[Si](CC(C)C)(OCC)OCC,-0.411%
7,C=CCOC(=O)CCCCCCCC,2.64% [at 95.2 µM]
8,COc1cc2nc(N3CCN(C(=O)C4CCCO4)CC3)nc(N)c2cc1OC (stereo not drawn),-0.14%
9,Nc1nc(Cl)cc(Cl)n1,-3.35%
10,CN1CCN(C(=O)C2CCCCC2)CC1,1.43%
11,CCCC(=O)CC,1.46% [at 95.2 µM]
12,O=P(O)(O)C(O)(Cc1cccnc1)P(=O)(O)O,0.148%
13,CN(C)c1cc(NC(=O)CNC(C)(C)C)c(O)c2c1C[C@H]1C[C@H]3[C@H](N(C)C)C(=O)C(C(N)=O)=C(O)[C@@]3(O)C(=O)C1=C2O,-1.32%
14,CCCCCCCCCCCCCCCC/C=C/C1CC(=O)OC1=O (stereo not drawn),-6.23%
15,CC(O)CCCCn1c(=O)c2c(ncn2C)n(C)c1=O (stereo not drawn),1.46%
16,c1coc(Cn2cccc2)c1,0.326%
17,Nc1cc(S(=O)(=O)O)ccc1O,0.388%

row,Compound,activation
1,CC12CCCC=C1C(=O)OC2=O (stereo not drawn),4.53%
2,Cc1cc(N)no1,0.3% [at 95.2 µM]
3,O=C(O)Cc1ccccc1Oc1ccc(Cl)cc1Cl,-3.36%
4,CC(=O)OC1CCC(C(C)(C)C)CC1 (stereo not drawn),1.01%
5,CN(C)CCCN(C)C,-3.73% [at 8.08 µM]
6,Cc1ccc(O)c(C(=O)c2ccccc2)c1,-2.86% [at 95.2 µM]
7,CC(=O)c1c(C)cc(C(C)(C)C)cc1C,0.222%
8,CCCCN(CCCC)CCCCCCN(CCCC)CCCC,-0.209%
9,CCOC(=O)c1ccc(N(C)C)cc1,2.42%
10,Cc1ccccc1OCC(=O)O,0.343%
11,C/C=C(\C)C(=O)OC/C=C(\C)CCC=C(C)C,0.811%
12,CC(C)(C)C(=O)CCc1ccc(Cl)cc1,-0.952%
13,CCC(=O)OCCOc1ccccc1,-0.791%
14,CSC(=O)c1cccc2nnsc12,2.79%
15,C/C=C(\C)C=O,1.16% [at 95.2 µM]
16,CCCCCCCCCCCBr,-1.17%
17,CC(C)CC(=O)N[C@H](C(=O)N[C@H](C(=O)N[C@@H](CC(C)C)[C@@H](O)CC(=O)N[C@@H](C)C(=O)N[C@@H](CC(C)C)[C@@H](O)CC(=O)O)C(C)C)C(C)C (Isovaleryl-VV[Sta]A[Sta]-OH),1.74%

# Target: Estrogen receptor (Homo sapiens) (UniProt P03372)
# Sequence (P03372 whole entry, looked up): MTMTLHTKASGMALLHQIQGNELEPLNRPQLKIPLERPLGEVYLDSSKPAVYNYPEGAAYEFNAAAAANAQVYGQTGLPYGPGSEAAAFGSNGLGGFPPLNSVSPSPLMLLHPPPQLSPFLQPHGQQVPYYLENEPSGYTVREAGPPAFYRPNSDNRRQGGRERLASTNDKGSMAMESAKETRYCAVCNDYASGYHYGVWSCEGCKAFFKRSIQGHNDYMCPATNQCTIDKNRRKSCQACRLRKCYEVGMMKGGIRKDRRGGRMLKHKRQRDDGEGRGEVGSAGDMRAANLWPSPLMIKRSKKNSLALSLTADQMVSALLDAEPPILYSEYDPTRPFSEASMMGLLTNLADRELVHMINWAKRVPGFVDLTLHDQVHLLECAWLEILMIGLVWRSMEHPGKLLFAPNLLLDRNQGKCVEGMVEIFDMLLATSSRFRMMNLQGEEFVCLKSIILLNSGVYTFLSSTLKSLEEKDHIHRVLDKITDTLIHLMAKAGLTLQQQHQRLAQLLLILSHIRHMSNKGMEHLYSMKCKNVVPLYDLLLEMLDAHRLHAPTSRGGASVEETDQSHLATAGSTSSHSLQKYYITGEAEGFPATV
# Experiment: qHTS assay to identify small molecule antagonists of the estrogen receptor alpha (ER-alpha) signaling pathway (AID 743069; active means well fitted curve in the direction sought with a large enough effect in the signal ratio in the repeat runs, not every such curve was filed as active; the % refers to the signal ratio)
# Conditions: HEK293 ER-alpha-UAS-bla, beta-lactamase ratio, antagonist mode; series mostly up to 69.4 µM; activity, negative = inhibition: at the top concentration
# Procedure, shortened: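 Fluorescence intensity from a beta-lactamase FRET substrate served as the read-out. Cells: HEK293 with stably integrated ER-alpha-UAS-bla reporter. Agonist 17beta-estradiol was co-added with compounds; incubation 18 hr at 37C, substrate 2 hr at room temperature.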
row,Compound,"activity, negative = inhibition"
1,CCC(C)(C)C,-6.7% [at 79.1 µM]
2,CC(C)(O)c1ccc(C(C)(C)O)cc1,8.52%
3,O=C(O)Cc1c(Cl)ccc(Cl)c1Cl,-8.76%
4,C[Si](C)(C)O[Si](O)(O)O,-14.2%
5,CC/C=C\CCCCCCCCCCOC(C)=O,10.6%
6,CCO[Si](CC(C)C)(OCC)OCC,30.8%
7,C=CCOC(=O)CCCCCCCC,5.78% [at 79.1 µM]
8,COc1cc2nc(N3CCN(C(=O)C4CCCO4)CC3)nc(N)c2cc1OC (stereo not drawn),5.64%
9,Nc1nc(Cl)cc(Cl)n1,7.39%
10,CN1CCN(C(=O)C2CCCCC2)CC1,2.48%
11,CCCC(=O)CC,5.42% [at 79.1 µM]
12,O=P(O)(O)C(O)(Cc1cccnc1)P(=O)(O)O,5.6%
13,CN(C)c1cc(NC(=O)CNC(C)(C)C)c(O)c2c1C[C@H]1C[C@H]3[C@H](N(C)C)C(=O)C(C(N)=O)=C(O)[C@@]3(O)C(=O)C1=C2O,-5.26%
14,CC(O)CCCCn1c(=O)c2c(ncn2C)n(C)c1=O (stereo not drawn),8.35%
15,c1coc(Cn2cccc2)c1,-7.93%
16,Nc1cc(S(=O)(=O)O)ccc1O,-18.5%
17,O=C(O)Cc1ccccc1Oc1ccc(Cl)cc1Cl,-14.7%
18,CC(=O)OC1CCC(C(C)(C)C)CC1 (stereo not drawn),7.53%
19,CN(C)CCCN(C)C,3.46% [at 6.71 µM]
20,CCCCN(CCCC)CCCCCCN(CCCC)CCCC,14.2%
21,Cc1ccccc1OCC(=O)O,-12.5%
22,C/C=C(\C)C(=O)OC/C=C(\C)CCC=C(C)C,-7.95%
23,CC(C)(C)C(=O)CCc1ccc(Cl)cc1,9.79%
24,CCC(=O)OCCOc1ccccc1,12.5%
25,C/C=C(\C)C=O,-6.66% [at 79.1 µM]
26,CCCCCCCCCCCBr,-8.32%

# Test system: not listed separately
# Experiment: qHTS assay to identify small molecule antagonists of the estrogen receptor alpha (ER-alpha) signaling pathway - cell viability counter screen (AID 743074); further: nearly all actives have a fitted effect of over 45% in size
# Conditions: ERalpha-bla HEK293 viability, CellTiter-Glo luminescence, 18 h; series mostly up to 69.4 µM; activity, negative = cytotoxicity: at the top concentration
row,Compound,"activity, negative = cytotoxicity"
1,CCC(C)(C)C,15.4% [at 79.1 µM]
2,CC(C)(O)c1ccc(C(C)(C)O)cc1,15.7%
3,O=C(O)Cc1c(Cl)ccc(Cl)c1Cl,29.1%
4,C[Si](C)(C)O[Si](O)(O)O,-6.5%
5,CC/C=C\CCCCCCCCCCOC(C)=O,-12.4%
6,CCO[Si](CC(C)C)(OCC)OCC,-15.9%
7,C=CCOC(=O)CCCCCCCC,12.6% [at 79.1 µM]
8,COc1cc2nc(N3CCN(C(=O)C4CCCO4)CC3)nc(N)c2cc1OC (stereo not drawn),4.38%
9,CN1CCN(C(=O)C2CCCCC2)CC1,-12.5%
10,CCCC(=O)CC,13.1% [at 79.1 µM]
11,O=P(O)(O)C(O)(Cc1cccnc1)P(=O)(O)O,8.67%
12,CN(C)c1cc(NC(=O)CNC(C)(C)C)c(O)c2c1C[C@H]1C[C@H]3[C@H](N(C)C)C(=O)C(C(N)=O)=C(O)[C@@]3(O)C(=O)C1=C2O,-17.1%
13,CCCCCCCCCCCCCCCC/C=C/C1CC(=O)OC1=O (stereo not drawn),10.3%
14,CC(O)CCCCn1c(=O)c2c(ncn2C)n(C)c1=O (stereo not drawn),5.87%
15,c1coc(Cn2cccc2)c1,-14.4%
16,Nc1cc(S(=O)(=O)O)ccc1O,3.04%
17,CC12CCCC=C1C(=O)OC2=O (stereo not drawn),12.1%

row,Compound,"activity, negative = cytotoxicity"
1,Cc1cc(N)no1,-0.364% [at 79.1 µM]
2,O=C(O)Cc1ccccc1Oc1ccc(Cl)cc1Cl,17.9%
3,CC(=O)OC1CCC(C(C)(C)C)CC1 (stereo not drawn),6.46%
4,CN(C)CCCN(C)C,12.6% [at 6.72 µM]
5,Cc1ccc(O)c(C(=O)c2ccccc2)c1,23.5% [at 79.1 µM]
6,CC(=O)c1c(C)cc(C(C)(C)C)cc1C,3.89%
7,CCCCN(CCCC)CCCCCCN(CCCC)CCCC,4.31%
8,CCOC(=O)c1ccc(N(C)C)cc1,-9.75%
9,Cc1ccccc1OCC(=O)O,9.16%
10,C/C=C(\C)C(=O)OC/C=C(\C)CCC=C(C)C,-6.06%
11,CC(C)(C)C(=O)CCc1ccc(Cl)cc1,2.03%
12,CCC(=O)OCCOc1ccccc1,7.41%
13,CSC(=O)c1cccc2nnsc12,26.8%
14,C/C=C(\C)C=O,3.96% [at 79.1 µM]
15,CCCCCCCCCCCBr,22.4%
16,CC(C)CC(=O)N[C@H](C(=O)N[C@H](C(=O)N[C@@H](CC(C)C)[C@@H](O)CC(=O)N[C@@H](C)C(=O)N[C@@H](CC(C)C)[C@@H](O)CC(=O)O)C(C)C)C(C)C (Isovaleryl-VV[Sta]A[Sta]-OH),6.37%
